Reference: PubChem BioAssay (EPA / NIEHS)
Some structures have more than one record in an assay (separate samples or runs), and their calls can disagree. Calls of active or inactive are those of the source. Rule for the calls: active = hit-call score of the fitted dose curve at least 0.9, where 1 is the maximum; inactive = score below 0.9.

Legend:
Details in all cases: primary human HUVEC with PBMC; actives raise or lower the signal
[1] = read-out: Interleukin-1 alpha (IL1a), IL1A (gene 3552); test: BSK_LPS_IL1a: BioMAP Diversity Plus: LPS Assay for Interleukin-1 alpha (IL1a) Biomarker Activity (AID 2283080)
Method in brief: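 Readout is IL-1a level by ELISA, 24 h post-dose, fitted as gain or loss relative to DMSO. System: LPS-activated human primary co-culture of vascular endothelium and peripheral blood mononuclear cells, with parallel SRB total-protein cytotoxicity.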

[2] = read-out: Monocyte Chemoattractant Protein-1 (MCP1), CCL2 (gene 6347); test: BSK_LPS_MCP1: BioMAP Diversity Plus: LPS Assay for Monocyte Chemoattractant Protein-1 (MCP1) Biomarker Activity (AID 2283081);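 for AC50: secreted MCP-1 protein quantified by ELISA in culture supernatant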
Method in brief: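 Secreted MCP-1 read by ELISA at 24 h post-dosing in an LPS-activated co-culture of endothelial cells with peripheral blood mononuclear cells. Fits run in both directions, DMSO as baseline; parallel SRB staining tracks overt cytotoxicity.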

[3] = read-out: Macrophage colony-stimulating factor (MCSF), CSF1 (gene 1435); test: BSK_LPS_MCSF: BioMAP Diversity Plus: LPS Assay for Macrophage colony-stimulating factor (MCSF) Biomarker Activity (AID 2283083)
Method in brief: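 Bidirectional fitting against DMSO was applied to M-CSF levels read by ELISA at 24 h post-dose. The system pairs human umbilical vein endothelium with peripheral blood mononuclear cells; parallel SRB staining tracked cytotoxicity.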

[4] = read-out: Tissue Factor, F3 (gene 2152); test: BSK_LPS_TissueFactor: BioMAP Diversity Plus: LPS Assay for Tissue Factor Biomarker Activity (AID 2283084)
Method in brief: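 Compound was added to an endothelial cell/PBMC co-culture, and after 24 h tissue factor (CD142) was read by ELISA. Gain or loss of signal was fitted against a DMSO baseline, and parallel SRB staining (560 nm) tracked overt cytotoxicity.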

[5] = read-out: Tumor necrosis factor (Homo sapiens) (UniProt P01375); test: BSK_LPS_TNFa: BioMAP Diversity Plus: LPS Assay for Tumour Necrosis Factor alpha (TNFa) Biomarker Activity (AID 2283085);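 for AC50: TNFa protein level quantified by ELISA in the co-culture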
Method in brief: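 Human umbilical vein endothelial cells co-cultured with PBMC and stimulated with LPS. TNFa was measured by ELISA 24 h after chemical dosing, fitted bidirectionally relative to DMSO.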

[6] = read-out: Vascular cell adhesion molecule 1 (VCAM1), VCAM1 (gene 7412); test: BSK_LPS_VCAM1: BioMAP Diversity Plus: LPS Assay for Vascular cell adhesion molecule 1 (VCAM1) Biomarker Activity (AID 2283086)
Method in brief: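 Human umbilical vein endothelial cells co-cultured with PBMC and stimulated with LPS; VCAM-1 measured by ELISA 24 h after dosing. Bidirectional curve fitting against DMSO baseline; cytotoxicity tracked in parallel by SRB total-protein staining.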

[7] = read-out: CD38, CD38 (gene 952); test: BSK_SAg_CD38: BioMAP Diversity Plus: SAg Assay for CD38 Biomarker Activity (AID 2283087)
Method in brief: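 Human HUVEC plus PBMC co-culture stimulated with superantigen; CD38 measured by ELISA 24 h after chemical dosing. Fluorescence read-out, bidirectional fit against DMSO; cytotoxicity tracked in parallel by SRB and Alamar Blue.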

[8] = read-out: CD40, CD40 (gene 958); test: BSK_SAg_CD40: BioMAP Diversity Plus: SAg Assay for CD40 Biomarker Activity (AID 2283088)
Method in brief: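 CD40 is measured by fluorescence ELISA in an endothelial/PBMC primary human co-culture at 24 h post-dose. Fitting is bidirectional, DMSO baseline. Parallel SRB staining (560 nm) flags cytotoxicity.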

[9] = read-out: CD69, CD69 (gene 969); test: BSK_SAg_CD69: BioMAP Diversity Plus: SAg Assay for CD69 Biomarker Activity (AID 2283089);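 for AC50: cell surface CD69 protein quantified by ELISA with fluorescence detection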
Method in brief: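 ELISA, fluorescence read-out: CD69 on human umbilical vein endothelial cell + PBMC co-culture, 24 h post-dosing. Gain or loss of signal fitted bidirectionally against DMSO baseline.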

[10] = BSK_LPS_PGE2: BioMAP Diversity Plus: LPS Assay for Prostaglandin E2 (PGE2) Biomarker Activity (AID 2283082);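 for AC50: secreted prostaglandin E2 measured by ELISA in LPS-stimulated co-culture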
Method in brief: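 HUVEC plus human PBMC co-culture stimulated with LPS; secreted PGE2 quantified by ELISA 24 h after chemical dosing. Activity fitted bidirectionally against DMSO baseline; parallel SRB staining (0.1% SRB after 10% TCA fixation, 560 nm) flags overt cytotoxicity.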

Measured: AC50

Tumor necrosis factor (Homo sapiens), sequence (P01375 whole entry, looked up): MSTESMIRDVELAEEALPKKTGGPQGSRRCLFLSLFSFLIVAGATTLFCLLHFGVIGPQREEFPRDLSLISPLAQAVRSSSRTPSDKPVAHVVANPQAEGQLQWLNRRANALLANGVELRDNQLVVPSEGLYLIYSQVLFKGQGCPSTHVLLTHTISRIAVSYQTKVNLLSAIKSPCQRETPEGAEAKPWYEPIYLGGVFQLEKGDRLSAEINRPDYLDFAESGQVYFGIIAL

CCCC(=NOCC)C1=C(O)CC(CC(C)SCC)CC1=O (centres undefined)
not listed: [10]
inactive: all other assays above

CC1(C)C(C=C(Cl)Cl)C1C(=O)OC(C#N)c1cccc(Oc2ccccc2)c1 (centres undefined)
active: [10] 4.89 µM | [5] 0.838 µM
not listed: [1]
inactive: all other assays above

CCCN(CC)CC1COC2(CCC(C(C)(C)C)CC2)O1 (centres undefined)
active: [7] 14.7 µM
not listed: [8]
inactive: all other assays above

CCCCC(O)(Cn1cncn1)c1ccc(Cl)cc1Cl (centres undefined)
active: [10] 3.81 µM
not listed: [8]
inactive: all other assays above

COc1cc(OC)nc(NC(=O)NS(=O)(=O)c2ncccc2OCC(F)(F)F)n1
not listed: [10]
inactive: all other assays above

CCN(CC)c1nc(C)cc(OP(=S)(OC)OC)n1
inactive: [1] | [2] | [4]
active: [3] 20 µM | [5] 6.51 µM | [6] 20 µM | [7] 20 µM | [9] 3.97 µM

CCOc1cc(C(C)(C)C)ccc1C1COC(c2c(F)cccc2F)=N1 (centres undefined)
active: [1] 30.5 µM | [2] 33.4 µM | [3] 20.9 µM | [4] 36.8 µM | [5] 30.4 µM | [6] 31.4 µM | [7] 18.8 µM | [9] 20.5 µM

Cn1c(-c2ccccc2)cc(-c2ccccc2)[n+]1C
active: [7] 2.68 µM | [8] 7.51 µM | [9] 2.99 µM
not listed: [10]
inactive: all other assays above

N#CN=C1SCCN1Cc1ccc(Cl)nc1
not listed: [8]
inactive: all other assays above

Cc1cc(C)nc(Nc2ccccc2)n1
active: [7] 20 µM
not listed: [10]
inactive: all other assays above

CCOc1nc(F)cc2nc(S(=O)(=O)Nc3c(Cl)cccc3Cl)nn12
not listed: [8]
inactive: all other assays above

COP(=S)(OC)SCn1nnc2ccccc2c1=O
inactive: [1] | [3] | [7]
active: [2] 20 µM | [4] 16.9 µM | [5] 5.58 µM | [6] 20 µM | [8] 20 µM | [9] 20 µM

CCOc1nc(C(Cl)(Cl)Cl)ns1
not listed: [8] | [10]
inactive: all other assays above

O=C1C2CC=CCC2C(=O)N1SC(Cl)(Cl)Cl (centres undefined)
active: [3] 29 µM | [4] 31.4 µM | [5] 36.6 µM | [6] 14.3 µM | [7] 30.5 µM
inactive: [1] | [2] | [10] | [9]

Nc1cnn(-c2ccccc2)c(=O)c1Cl
not listed: [8] | [10]
inactive: all other assays above

CCOP(=S)(OCC)Oc1nc(Cl)n(C(C)C)n1
active: [10] 14.1 µM
not listed: [8]
inactive: all other assays above

COC(=O)N(C(=O)N1CO[C@@]2(C(=O)OC)Cc3cc(Cl)ccc3C2=N1)c1ccc(OC(F)(F)F)cc1
active: [7] 5.95 µM | [8] 5.46 µM | [9] 6.93 µM
not listed: [10]
inactive: all other assays above

Cc1nc(N(C)C)nc(OC(=O)N(C)C)c1C
inactive: all assays above

CC(C)N1C(=O)N(c2ccccc2)CSC1=NC(C)(C)C
active: [2] 30.5 µM | [10] 33.2 µM | [3] 18.9 µM | [4] 32.6 µM | [5] 32.1 µM | [6] 31.6 µM | [7] 30.7 µM | [8] 33.4 µM | [9] 30.3 µM

O=P(O)(O)CCCl
inactive: all assays above

COC(=O)NC(=S)Nc1ccccc1NC(=S)NC(=O)OC
active: [3] 22.8 µM | [7] 28.4 µM
inactive: all other assays above

Clc1nc(Cl)nc(Nc2ccccc2Cl)n1
inactive: all assays above

CC(C)(C)C(=O)C(Oc1ccc(Cl)cc1)n1cncn1 (centres undefined)
not listed: [8] | [10]
inactive: all other assays above

O=C(O)c1c(Cl)ccc2cc(Cl)cnc12
not listed: [1]
inactive: all other assays above

CCCCOCN(C(=O)CCl)c1c(CC)cccc1CC
active: [1] 30.7 µM | [2] 31.8 µM | [3] 27 µM | [4] 30.2 µM | [5] 35.1 µM | [6] 28.2 µM | [7] 29.4 µM | [9] 18.3 µM
inactive: [10]

CN=C=S
active: [7] 10 µM | [8] 13.5 µM
inactive: all other assays above

C=C(C)CN(CC)c1c([N+](=O)[O-])cc(C(F)(F)F)cc1[N+](=O)[O-]
active: [5] 5.11 µM | [6] 20 µM | [7] 33.7 µM
not listed: [8] | [10]
inactive: all other assays above

COP(=O)(OC)O/C(C)=C/C(=O)N(C)C
active: [10] 17.3 µM
not listed: [1]
inactive: all other assays above

CCNP(=S)(OC)O/C(C)=C/C(=O)OC(C)C (centres undefined)
not listed: [8] | [10]
inactive: all other assays above

CNC(=O)N(C)c1nnc(C(C)(C)C)s1
not listed: [8]
inactive: all other assays above

COCC(=O)N(c1c(C)cccc1C)C(C)C(=O)OC (centres undefined)
not listed: [10]
inactive: all other assays above

COCC(C)N(C(=O)CCl)c1c(C)csc1C (centres undefined)
active: [6] 3.97 µM
inactive: [1] | [2] | [3] | [4] | [5] | [6] | [7] | [8] | [9]

COP(=S)(OC)Oc1ccc([N+](=O)[O-])c(C)c1
inactive: [1] | [4] | [5] | [7]
active: [2] 20 µM | [3] 20 µM | [6] 31.5 µM | [9] 37 µM

CC1(C)CCC(=Cc2ccc(Cl)cc2)C1(O)Cn1cncn1 (centres undefined)
not listed: [10]
inactive: all other assays above
